Experimental data reported in the supplement of paper PMC10849652.
Targets with a hit are over-represented here; the source holds about 7,900 in all. About 0.6% of all pairs of compound and target were hits. Unmarked numbers belong to inactive results.

Assays:
Assay in all cases: log2 fold change, soluble protein after heating vs DMSO (PISA); higher = thermal stabilisation; K562 cells, 10 uM, 30 min; active = over 0.2 and 3.5 SD of the protein, either way, in both replicates (recomputed)
bafetinib = compound: Cc1ccc(NC(=O)c2ccc(CN3CC[C@H](N(C)C)C3)c(C(F)(F)F)c2)cc1Nc1nccc(-c2cncnc2)n1 [bafetinib]
In short: (§1)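 Soluble protein was defined as the supernatant after 21,000xg for 90 min. It came from K562 cells at 2×10^6 cells/mL given 10 μM compound for 30 min, heated in aliquots for 3 min across 48°C-58°C, pooled, and extracted in PBS with 0.5% NP-40 at 4°C, and was quantified by TMTpro 16plex LC-MS/MS with equalised channel sums. Thermal stability against control samples, from duplicates, is reported as log2 fold change.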

[1] = compound: Cc1cccc(CC(=O)N2CCc3c2ccc(-c2cn(C)c4ncnc(N)c24)c3F)n1
In short: as §1

nilotinib = compound: Cc1cn(-c2cc(NC(=O)c3ccc(C)c(Nc4nccc(-c5cccnc5)n4)c3)cc(C(F)(F)F)c2)cn1 [nilotinib]
In short: as §1

[2] = compound: Cc1nc(Nc2n[nH]c3c2CN(C(=O)N[C@H](CN(C)C)c2ccccc2)C3(C)C)c2sccc2n1
In short: as §1

dasatinib = compound: Cc1nc(Nc2ncc(C(=O)Nc3c(C)cccc3Cl)s2)cc(N2CCN(CCO)CC2)n1 [dasatinib]
In short: as §1

[3] = compound: Cc1ncc(-c2ccnc(Nc3ccc(S(C)(=O)=O)cc3)n2)n1C(C)C
In short: as §1

[4] = compound: Cn1cc(-c2ccc3c(c2)CCN3C(=O)Cc2cccc(C(F)(F)F)c2)c2c(N)ncnc21
In short: as §1

[5] = compound: Cn1cc(-c2ccc3nnc(C(F)(F)c4ccc5ncccc5c4)n3n2)cn1
In short: as §1

tipifarnib = compound: Cn1cncc1[C@@](N)(c1ccc(Cl)cc1)c1ccc2c(c1)c(-c1cccc(Cl)c1)cc(=O)n2C [tipifarnib]
In short: as §1

mubritinib = compound: FC(F)(F)c1ccc(/C=C/c2nc(COc3ccc(CCCCn4ccnn4)cc3)co2)cc1 [mubritinib]
In short: as §1

[6] = compound: NC(=O)Nc1cc(-c2cccc(F)c2)sc1C(=O)N[C@H]1CCCNC1
In short: as §1

[7] = compound: NC(=O)c1cnc(N[C@@H]2CCCC[C@@H]2N)nc1Nc1cccc(-n2nccn2)c1
In short: as §1

[8] = compound: NC1(c2ccc(-c3nc4ccn5c(=O)[nH]nc5c4cc3-c3ccccc3)cc2)CCC1
In short: as §1

[9] = compound: NCC(=O)Nc1ccc(-n2nc(C(F)(F)F)cc2-c2ccc3c(ccc4ccccc43)c2)cc1
In short: as §1

entinostat = compound: Nc1ccccc1NC(=O)c1ccc(CNC(=O)OCc2cccnc2)cc1 [entinostat]
In short: as §1

vorinostat = compound: O=C(CCCCCCC(=O)Nc1ccccc1)NO [vorinostat]
In short: as §1

citarinostat = compound: O=C(CCCCCCNC(=O)c1cnc(N(c2ccccc2)c2ccccc2Cl)nc1)NO [citarinostat]
In short: as §1

silmitasertib = compound: O=C(O)c1ccc2c(c1)nc(Nc1cccc(Cl)c1)c1ccncc12 [silmitasertib]
In short: as §1

[10] = compound: O=C1NC(=O)C(c2cnc3ccccn23)=C1c1cn2c3c(cc(F)cc13)CN(C(=O)N1CCCCC1)CC2
In short: as §1

[11] = compound: c1cc(OCCN2CCCCC2)cc(-c2n[nH]c3ccc(-c4nnc[nH]4)cc23)c1
In short: as §1

Chain of UniProt Q66K14 (Q66K14 whole entry, looked up): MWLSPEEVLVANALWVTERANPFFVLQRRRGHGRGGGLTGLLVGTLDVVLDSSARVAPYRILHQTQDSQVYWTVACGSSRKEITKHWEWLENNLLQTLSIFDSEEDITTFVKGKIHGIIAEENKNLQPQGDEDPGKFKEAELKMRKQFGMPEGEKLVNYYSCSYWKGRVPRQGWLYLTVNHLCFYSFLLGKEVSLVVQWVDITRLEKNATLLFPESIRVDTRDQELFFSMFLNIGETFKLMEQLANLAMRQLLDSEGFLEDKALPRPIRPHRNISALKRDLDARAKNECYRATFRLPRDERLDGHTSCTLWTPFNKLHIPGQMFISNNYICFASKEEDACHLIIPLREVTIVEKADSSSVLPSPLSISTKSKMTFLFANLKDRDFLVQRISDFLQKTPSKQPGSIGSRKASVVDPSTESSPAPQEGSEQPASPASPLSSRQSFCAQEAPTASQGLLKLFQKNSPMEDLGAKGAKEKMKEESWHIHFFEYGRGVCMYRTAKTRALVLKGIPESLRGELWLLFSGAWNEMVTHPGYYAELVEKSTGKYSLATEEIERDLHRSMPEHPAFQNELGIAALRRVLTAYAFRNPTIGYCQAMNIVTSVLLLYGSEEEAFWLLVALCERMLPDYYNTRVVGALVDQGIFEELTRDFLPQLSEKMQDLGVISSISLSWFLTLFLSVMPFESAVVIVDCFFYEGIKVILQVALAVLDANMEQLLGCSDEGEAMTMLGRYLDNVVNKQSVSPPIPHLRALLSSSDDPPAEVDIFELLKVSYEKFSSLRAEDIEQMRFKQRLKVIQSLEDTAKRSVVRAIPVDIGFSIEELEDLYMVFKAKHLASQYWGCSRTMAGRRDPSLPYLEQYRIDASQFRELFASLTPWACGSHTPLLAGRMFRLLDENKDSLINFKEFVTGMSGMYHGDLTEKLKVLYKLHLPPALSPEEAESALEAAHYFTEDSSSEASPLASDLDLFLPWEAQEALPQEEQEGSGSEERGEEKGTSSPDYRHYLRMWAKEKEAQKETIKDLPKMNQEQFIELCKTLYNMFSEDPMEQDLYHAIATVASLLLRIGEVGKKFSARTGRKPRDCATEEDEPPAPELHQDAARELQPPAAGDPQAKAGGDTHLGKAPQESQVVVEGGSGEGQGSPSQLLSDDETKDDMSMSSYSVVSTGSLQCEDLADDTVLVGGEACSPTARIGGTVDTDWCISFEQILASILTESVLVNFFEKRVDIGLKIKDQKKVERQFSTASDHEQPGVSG
Chain of UniProt Q15526 (Q15526 whole entry, looked up): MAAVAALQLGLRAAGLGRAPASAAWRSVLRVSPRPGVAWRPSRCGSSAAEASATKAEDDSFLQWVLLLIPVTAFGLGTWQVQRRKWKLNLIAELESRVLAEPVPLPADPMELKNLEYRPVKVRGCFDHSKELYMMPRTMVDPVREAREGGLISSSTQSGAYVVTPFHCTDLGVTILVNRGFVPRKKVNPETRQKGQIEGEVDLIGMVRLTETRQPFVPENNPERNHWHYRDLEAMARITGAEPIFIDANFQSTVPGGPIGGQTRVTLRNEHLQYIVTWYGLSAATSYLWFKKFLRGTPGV
Chain of UniProt Q9NYB0 (Q9NYB0 whole entry, looked up): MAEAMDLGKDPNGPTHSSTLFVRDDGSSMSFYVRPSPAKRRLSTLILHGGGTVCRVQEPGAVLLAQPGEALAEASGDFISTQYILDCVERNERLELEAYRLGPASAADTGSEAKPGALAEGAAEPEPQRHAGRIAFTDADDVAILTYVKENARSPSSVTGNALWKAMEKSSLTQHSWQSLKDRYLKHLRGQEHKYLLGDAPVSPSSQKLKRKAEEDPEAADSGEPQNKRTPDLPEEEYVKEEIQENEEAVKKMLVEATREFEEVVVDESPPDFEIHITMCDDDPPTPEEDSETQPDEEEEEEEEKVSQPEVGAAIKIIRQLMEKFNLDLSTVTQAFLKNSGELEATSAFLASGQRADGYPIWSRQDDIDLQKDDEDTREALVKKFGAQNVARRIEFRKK
Chain of UniProt P02786 (P02786 whole entry, looked up): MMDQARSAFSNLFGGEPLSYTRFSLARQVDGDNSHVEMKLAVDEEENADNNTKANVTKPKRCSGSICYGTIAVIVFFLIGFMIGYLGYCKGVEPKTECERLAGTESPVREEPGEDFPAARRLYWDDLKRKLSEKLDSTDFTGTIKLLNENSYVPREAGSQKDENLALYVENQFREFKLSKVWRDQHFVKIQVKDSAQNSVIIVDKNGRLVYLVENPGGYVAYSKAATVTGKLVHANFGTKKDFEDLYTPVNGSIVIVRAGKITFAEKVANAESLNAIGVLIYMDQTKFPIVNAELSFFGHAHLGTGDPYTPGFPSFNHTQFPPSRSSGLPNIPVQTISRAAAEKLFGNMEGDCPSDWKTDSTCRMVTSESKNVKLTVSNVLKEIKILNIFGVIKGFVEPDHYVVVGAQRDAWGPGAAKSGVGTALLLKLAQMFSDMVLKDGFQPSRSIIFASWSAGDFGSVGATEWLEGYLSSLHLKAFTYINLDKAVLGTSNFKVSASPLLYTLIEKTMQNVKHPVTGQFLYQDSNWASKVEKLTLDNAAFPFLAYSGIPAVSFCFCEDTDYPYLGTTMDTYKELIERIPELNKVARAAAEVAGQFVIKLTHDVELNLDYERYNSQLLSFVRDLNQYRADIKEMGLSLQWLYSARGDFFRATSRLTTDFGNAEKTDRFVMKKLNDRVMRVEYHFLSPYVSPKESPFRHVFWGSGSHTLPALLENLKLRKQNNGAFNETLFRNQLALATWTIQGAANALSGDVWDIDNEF
Chain of UniProt Q969Z0 (Q969Z0 whole entry, looked up): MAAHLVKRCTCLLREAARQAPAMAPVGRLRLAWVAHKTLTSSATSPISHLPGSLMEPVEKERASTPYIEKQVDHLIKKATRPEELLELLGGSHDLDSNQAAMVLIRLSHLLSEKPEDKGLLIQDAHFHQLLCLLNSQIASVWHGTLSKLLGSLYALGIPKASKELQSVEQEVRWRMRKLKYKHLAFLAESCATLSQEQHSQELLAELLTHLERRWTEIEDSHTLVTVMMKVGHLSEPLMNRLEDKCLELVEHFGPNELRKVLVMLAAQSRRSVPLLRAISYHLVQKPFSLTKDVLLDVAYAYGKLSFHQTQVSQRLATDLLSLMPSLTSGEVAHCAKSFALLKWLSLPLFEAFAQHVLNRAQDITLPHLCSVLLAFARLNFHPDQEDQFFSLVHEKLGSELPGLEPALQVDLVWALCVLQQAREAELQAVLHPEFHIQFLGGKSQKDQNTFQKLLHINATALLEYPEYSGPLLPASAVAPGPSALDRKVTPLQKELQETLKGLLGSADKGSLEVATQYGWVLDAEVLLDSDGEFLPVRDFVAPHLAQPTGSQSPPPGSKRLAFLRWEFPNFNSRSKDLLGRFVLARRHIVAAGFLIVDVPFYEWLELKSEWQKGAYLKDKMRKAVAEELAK
Chain of UniProt Q9UBP0 (Q9UBP0 whole entry, looked up): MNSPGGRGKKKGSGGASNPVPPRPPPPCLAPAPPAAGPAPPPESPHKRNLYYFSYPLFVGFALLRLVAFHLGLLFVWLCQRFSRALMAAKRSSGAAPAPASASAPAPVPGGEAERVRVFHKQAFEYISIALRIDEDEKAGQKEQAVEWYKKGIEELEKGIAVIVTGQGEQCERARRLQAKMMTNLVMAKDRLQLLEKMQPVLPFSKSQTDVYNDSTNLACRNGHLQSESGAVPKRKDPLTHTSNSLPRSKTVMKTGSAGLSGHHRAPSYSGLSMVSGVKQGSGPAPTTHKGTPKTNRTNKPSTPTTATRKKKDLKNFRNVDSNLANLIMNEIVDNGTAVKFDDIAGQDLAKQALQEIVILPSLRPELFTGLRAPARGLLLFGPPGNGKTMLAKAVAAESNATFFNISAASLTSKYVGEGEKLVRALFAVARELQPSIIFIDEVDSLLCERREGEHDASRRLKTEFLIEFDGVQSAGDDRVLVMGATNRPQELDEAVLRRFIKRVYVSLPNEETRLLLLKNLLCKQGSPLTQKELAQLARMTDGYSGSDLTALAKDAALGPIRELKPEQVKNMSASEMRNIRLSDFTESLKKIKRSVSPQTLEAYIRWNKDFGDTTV
Chain of UniProt O43615 (O43615 whole entry, looked up): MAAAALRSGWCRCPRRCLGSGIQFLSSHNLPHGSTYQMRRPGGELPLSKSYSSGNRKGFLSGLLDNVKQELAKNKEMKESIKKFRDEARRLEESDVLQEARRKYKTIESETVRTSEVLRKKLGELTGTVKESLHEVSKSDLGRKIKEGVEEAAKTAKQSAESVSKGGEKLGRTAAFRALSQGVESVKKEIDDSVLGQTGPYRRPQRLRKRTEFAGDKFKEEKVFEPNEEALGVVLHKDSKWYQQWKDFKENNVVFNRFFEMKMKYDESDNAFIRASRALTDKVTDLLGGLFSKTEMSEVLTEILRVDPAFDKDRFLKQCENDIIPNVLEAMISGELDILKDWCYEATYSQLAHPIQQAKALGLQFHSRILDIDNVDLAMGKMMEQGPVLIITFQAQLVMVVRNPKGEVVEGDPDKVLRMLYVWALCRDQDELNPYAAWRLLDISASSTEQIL
Chain of UniProt Q15796 (Q15796 whole entry, looked up): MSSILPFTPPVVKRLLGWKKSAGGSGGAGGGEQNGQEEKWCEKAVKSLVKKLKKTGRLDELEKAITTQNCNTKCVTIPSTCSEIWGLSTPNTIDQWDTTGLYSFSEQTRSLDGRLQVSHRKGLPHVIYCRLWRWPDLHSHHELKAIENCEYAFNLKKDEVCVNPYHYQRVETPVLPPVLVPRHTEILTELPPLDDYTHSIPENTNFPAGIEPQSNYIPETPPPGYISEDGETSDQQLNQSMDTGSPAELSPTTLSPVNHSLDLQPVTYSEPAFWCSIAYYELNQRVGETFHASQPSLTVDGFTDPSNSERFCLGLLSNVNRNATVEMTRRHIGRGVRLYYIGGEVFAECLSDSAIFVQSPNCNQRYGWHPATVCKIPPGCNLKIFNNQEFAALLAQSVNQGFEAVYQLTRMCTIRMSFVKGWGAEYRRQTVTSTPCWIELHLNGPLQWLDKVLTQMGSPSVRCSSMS
Chain of UniProt Q9Y5L4 (Q9Y5L4 whole entry, looked up): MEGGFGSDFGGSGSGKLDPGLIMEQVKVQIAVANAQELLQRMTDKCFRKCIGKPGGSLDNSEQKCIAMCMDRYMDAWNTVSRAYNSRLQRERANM

| Target | log2 fold change (bafetinib) | log2 fold change [1] | log2 fold change (nilotinib) | log2 fold change [2] | log2 fold change (dasatinib) | log2 fold change [3] | log2 fold change [4] | log2 fold change [5] | log2 fold change (tipifarnib) | log2 fold change (mubritinib) | log2 fold change [6] | log2 fold change [7] | log2 fold change [8] | log2 fold change [9] | log2 fold change (entinostat) | log2 fold change (vorinostat) | log2 fold change (citarinostat) | log2 fold change (silmitasertib) | log2 fold change [10] | log2 fold change [11] |
| --- | --- | --- | --- | --- | --- | --- | --- | --- | --- | --- | --- | --- | --- | --- | --- | --- | --- | --- | --- | --- |
| SLC25A39 (UniProt Q9BZJ4) | -0.182 | -0.397 | -0.136 | -0.119 | -0.035 | 0.035 | 0.081 | 0.092 | 0.009 | 0.104 | 0.059 | -0.183 | -0.345 | -0.105 | 0.061 | -0.05 | -0.015 | 0.023 | 0.073 | 0.223 |
| TFRC (UniProt P02786) | -0.277 (active) | -0.038 | -0.005 | -0.043 | 0.009 | -0.018 | 0.012 | 0.027 | -0.004 | 0.052 | -0.021 | -0.031 | -0.823 (active) | -0.001 | -0.008 | -0.02 | 0.062 | 0.006 | -0.023 | -0.071 |
| SURF1 (UniProt Q15526) | -0.184 | -0.042 | -0.065 | 0.028 | -0.028 | 0.011 | 0.021 | 0.019 | -0.061 | 0.042 | -0.007 | 0.014 | -0.176 | -0.135 | 0.077 | 0.059 | 0.112 | -0.04 | -0.031 | -0.043 |
| THRAP3 (UniProt Q9Y2W1) | 0.052 | -0.025 | 0.049 | -0.177 | -0.009 | 0 | -0.045 | -0.033 | 0.118 | 0.063 | -0.02 | -0.076 | -0.153 | -0.037 | 0.024 | 0.021 | 0.005 | -0.169 | -0.026 | -0.257 |
| TERF2IP (UniProt Q9NYB0) | -0.051 | -0.008 | -0.006 | -0.163 | -0.028 | -0.128 | -0.078 | -0.033 | 0.074 | -0.014 | 0.009 | -0.132 | 0.007 | -0.018 | 0.061 | 0.041 | 0.068 | 0.121 | -0.051 | -0.073 |
| TIMM44 (UniProt O43615) | -0.355 (active) | 0.045 | -0.062 | -0.066 | -0.192 | 0.006 | 0.026 | -0.002 | -0.054 | 0.001 | -0.085 | -0.141 | -0.372 (active) | -0.023 | 0.084 | 0.04 | 0.066 | -0.041 | -0.027 | -0.048 |
| TBRG4 (UniProt Q969Z0) | -0.137 | -0.035 | -0.027 | -0.291 | -0.513 | 0.006 | 0.095 | 0.003 | -0.317 | -0.277 | -0.103 | -0.172 | -0.58 | -0.255 | 0.214 | 0.201 | 0.128 | 0.074 | -0.191 | -0.086 |
| TIMM13 (UniProt Q9Y5L4) | 0.086 | 0.156 | 0.018 | -0.017 | 0 | 0.035 | 0.07 | -0.003 | -0.111 | 0.005 | 0.114 | 0.031 | -0.027 | 0.012 | 0.01 | 0.031 | 0.117 | -0.016 | 0.152 | 0.107 |
| TBC1D9B (UniProt Q66K14) | -0.262 | -0.042 | -0.055 | 0.053 | -0.156 | -0.034 | 0.07 | -0.06 | 0.019 | 0.203 | -0.194 | -0.095 | -0.07 | -0.012 | -0.085 | -0.034 | 0.173 | 0.021 | -0.176 | -0.13 |
| SLIRP (UniProt Q9GZT3) | -0.156 | -0.099 | 0.118 | -0.027 | -0.134 | -0.073 | 0.131 | 0.075 | 0.031 | -0.044 | -0.121 | -0.106 | -0.041 | -0.062 | 0.127 | -0.055 | 0.023 | -0.016 | -0.129 | -0.129 |
| TBC1D23 (UniProt Q9NUY8) | -0.141 | 0.041 | -0.113 | -0.032 | -0.155 | -0.056 | 0.025 | 0.006 | 0.003 | -0.011 | 0.015 | -0.135 | -0.33 (active) | -0.009 | 0.06 | 0.115 | 0.045 | 0.02 | -0.073 | -0.047 |
| STK26 (UniProt Q9P289) | -0.057 | 0.026 | -0.089 | 0.198 | -0.319 (active) | -0.057 | -0.058 | 0.015 | -0.036 | -0.036 | 0.07 | -0.005 | -0.111 | -0.057 | -0.063 | 0.034 | 0.092 | 0.069 | -0.017 | -0.007 |
| SMAD2 (UniProt Q15796) | -0.019 | -0.037 | -0.085 | -0.123 | -0.13 | -0.14 | 0.023 | 0.057 | 0.012 | 0.022 | -0.184 | -0.064 | 0.005 | -0.039 | -0.103 | -0.051 | 0.034 | -0.073 | 0.009 | -0.018 |
| TAOK1 (UniProt Q7L7X3) | -0.056 | 0.025 | 0.007 | -0.023 | -0.014 | -0.03 | 0.043 | -0.026 | 0.067 | 0.078 | -0.043 | -0.04 | -0.063 | -0.068 | -0.01 | 0.048 | 0 | -0.003 | -0.038 | -0.194 |
| SPAST (UniProt Q9UBP0) | -0.015 | -0.057 | -0.05 | -0.054 | -0.246 (active) | 0.026 | 0.099 | -0.022 | -0.065 | 0.036 | 0.027 | -0.003 | -0.12 | -0.109 | 0.075 | 0.033 | 0.058 | 0.028 | -0.035 | -0.029 |
| TCOF1 isoform 6 (UniProt Q13428) | 0.137 | – | -0.102 | 0.14 | – | -0.033 | 0.07 | -0.061 | – | -0.091 | 0.281 | – | -0.07 | 0.077 | 0.23 | – | 0.18 | 0.028 | – | -0.042 |
